The results in this text go back to PubChem BioAssay (Tox21).

Records with an inconclusive call do not appear. A number with no mark means an inactive call. Calls follow the shape of the dose curve; as a rule, active = well fitted activation curve with a large enough effect in the repeat runs; inconclusive = weak or mixed curves; inactive = no such curve, though single readings can be large or run the other way.
% is scaled to controls: 0 for no effect and ±100 for the full control effect.

Nuclear receptor subfamily 1 group I member 2 (Rattus norvegicus), sequence (Q9R1A7 whole entry, looked up): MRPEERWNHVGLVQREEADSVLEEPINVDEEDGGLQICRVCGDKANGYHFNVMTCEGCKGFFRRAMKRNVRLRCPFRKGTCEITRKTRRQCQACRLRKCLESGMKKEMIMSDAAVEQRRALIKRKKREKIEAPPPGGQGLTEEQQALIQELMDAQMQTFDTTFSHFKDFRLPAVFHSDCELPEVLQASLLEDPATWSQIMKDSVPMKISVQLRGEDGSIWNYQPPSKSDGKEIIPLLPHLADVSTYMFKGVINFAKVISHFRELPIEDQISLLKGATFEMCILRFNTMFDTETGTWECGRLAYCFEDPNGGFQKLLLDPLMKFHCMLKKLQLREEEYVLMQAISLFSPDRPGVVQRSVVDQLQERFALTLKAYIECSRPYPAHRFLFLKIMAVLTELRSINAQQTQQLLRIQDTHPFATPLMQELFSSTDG

The assay deals with Nuclear receptor subfamily 1 group I member 2 (Rattus norvegicus) (UniProt Q9R1A7). Kind of assay: Rat pregnane X receptor (rPXR) activation by small molecules, qHTS assay (AID 1346983). Also: nearly all actives have a fitted effect of over 20% in size. To be noted: rPXR luciferase reporter cells, One-Glo luminescence, 24 h; max activation: active compounds read high. The procedure, abridged:
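Luminescent readout (One-Glo luciferase, 30 min room temperature) followed 24 hr compound treatment at 37 C of rPXR cells plated 2,000 per well and preincubated 5hr; qHTS format with compounds delivered in DMSO.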
In general terms: Quantitative high-throughput screening tests each substance at several concentrations.
On to `O=C1c2c(O)cccc2[C@H]([C@@H]2O[C@H](CO)[C@@H](O)[C@H](O)[C@H]2O)c2cc(CO)cc(O)c21`, for which the max activation was 0.818%.
Take `Cc1cc(=O)c(C(=O)N[C@@H](C(=O)N[C@@H]2C(=O)N3C(C(=O)O)=C(CSc4nnnn4C)CS[C@H]23)c2ccc(O)cc2)c[nH]1`: the max activation was -0.22%.
As for `O=C1c2ccccc2CN2C(=O)c3ccccc3CN12`, the max activation was -1.83%.
`C[C@@H]1O[C@@H](OC[C@H]2O[C@@H](Oc3c(-c4ccc(OCCO)c(OCCO)c4)oc4cc(OCCO)cc(O)c4c3=O)[C@H](O)[C@@H](O)[C@@H]2O)[C@H](O)[C@H](O)[C@H]1O`: the max activation is -1.87%.
For `CN[C@@H]1[C@@H](O[C@H]2O[C@H](CO)[C@@H](N)[C@H](O)[C@H]2O)O[C@H]2C[C@@H](N)[C@@H](O[C@H]3[C@H](O)[C@@H](O)[C@H](N)C[C@@H]3N)O[C@@H]2[C@@H]1O`, the max activation was -0.875%.
